Wnt bcat act: Wnt/beta-catenin pathway activators, primary screen, cell-based, plate reader, single point. Wnt/beta-catenin reporter cell assay, activator. activation, % at 9.35 µM. actives 1.2% (n = 300,000); in the data active = activation above about 30%, passing the limit was not always enough; inconclusive = no clear call, values can overlap the other calls;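 also: 0% = neutral control wells and 100% = positive control wells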
DAX1 inh: DAX1 (NR0B1) inhibitors on StAR promoter, primary screen, cell-based, luminescence, SF-1 (NR5A1), full-length DAX-1. actives 1.1% (n = 370,000). AID 652010, 2013. HEK293T StAR-luciferase reporter, SF-1/DAX-1 repression relief. inhibition, % at 6.8 µM;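 active = inhibition above the mean over all tested compounds plus 3 SD, cut at about 3.6% in these data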;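 also: 0% = DAX-1 cells with DMSO and 100% = cells lacking DAX-1 with DMSO; higher inhibition means more luminescence from relief of DAX-1 repression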
hgDAF-12 ag: H. glycines DAF-12 receptor agonists, primary screen, cell-based, luminescence, HEK293, GAL4 fusion, UAS-luciferase. Nuclear hormone receptor DAF-12 (Heterodera glycines), GAL4 fusion. HEK293 GAL4-hgDAF12 UAS-luciferase reporter, agonist luminescence; normalized to butyrate control. activation, % at 6.8 µM. actives 1.8% (n = 370,000). AID 687014, 2013;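 active = activation above a cutoff set at the mean of all screened compounds plus 3 SD, cut at about 10% in these data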;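 also: 0% = DMSO wells and 100% = sodium butyrate wells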
hcDAF-12 act: H. contortus DAF-12 nuclear receptor activators, primary screen, cell-based, luminescence, HEK293, lit1-tk-luc reporter. actives 1.4% (n = 370,000). activation, % at 6.8 µM. HEK293 hcDAF-12 lit1-tk-luc reporter; 0% DMSO, 100% Δ7-dafachronic acid;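 active = activation above the mean of all tested compounds plus 3 SD, cut at about 5.5% in these data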;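 also: 100% = response to 3 µM Δ7-dafachronic acid high control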
ssDAF-12 act: S. stercoralis DAF-12 nuclear receptor activators, primary screen, cell-based, luminescence, HEK293, GRIP1 co-expression, lit1-tk-luc | Nuclear hormone receptor DAF-12 (Strongyloides stercoralis) | HEK293 ssDAF-12/GRIP1 lit1-tk-luc reporter; % of 3 µM dafachronic acid response | actives 1% (n = 370,000) | activation, % at 6.8 µM;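 active = activation above the mean over all tested compounds plus 3 SD, cut at about 0.9% in these data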;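 also: 0% = DMSO-only wells and 100% = 3 µM delta7-dafachronic acid wells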
esBAF inh: Bmi1 luciferase reporter increase in mESCs, primary screen, esBAF inhibitor project, mouse ES cells, Bmi1 luciferase knock-in, single point. actives 2% (n = 350,000). 24 h; 100% = twice the neutral-well signal. reporter increase, % at 12.5 µM; in the data active = activation above about 40%; inconclusive = no clear call, values can overlap the other calls;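 also: 0% = median of the plate's neutral control wells and 100% = double that signal; a rise in the Bmi1 reporter signal indicates esBAF inhibition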
Active calls of the source: *; ? = inconclusive; / = no result shown. Only some compounds are listed: those with a hit (about 4.2% of all), similar ones and a draw of the others.

SMILES | Wnt bcat act | DAX1 inh | hgDAF-12 ag | hcDAF-12 act | ssDAF-12 act | esBAF inh
N#C/C(=C\Nc1ccccc1O)c1nc2ccccc2o1 | 1 | 0 | 5 | 6.3* | 0 | 37
CCCC(=O)Nc1nc2ccc(NC(=O)c3ccc(Br)o3)cc2s1 | -3 | -1 | -2 | -2 | -1 | 13
COc1ccc(-c2nc(CS(=O)CC(=O)NC3CCC(C)CC3)c(C)o2)cc1OC (stereo not given) | 12 | 0 | 4 | 0 | -1 | 77*
Cn1nc(C(F)(F)F)c2cc(C(=O)Nc3ccc(F)cc3)sc21 | -4 | -1 | -3 | -3 | -3 | /
CCOc1ccc(C2C=C(c3ccccc3)Nc3nnnn32)cc1 (stereo not given) | 43* | 0 | 3 | 0 | -1 | 51*
Cc1noc(C)c1COc1ccccc1C(=O)NCCc1ccc(Cl)cc1 | 9 | 1 | 0 | -1 | -1 | 23
CCc1cc2c(=O)[nH]c(-c3ccccn3)nc2s1 | 34* | -1 | 1 | 1 | -1 | /
CCN1[C@@H]2c3ccc(-c4ccccc4OC)c(=O)n3C[C@@H]2[C@@H](CO)[C@@H]1C(=O)NCc1ccc(F)cc1 | / | / | / | / | / | 6
COc1ccc2nc(/N=C(\N)NC(=O)C(C)(C)C)nc(C)c2c1 | / | 1 | 6 | 0 | -1 | 48*
O=c1/c(=C\c2cccn2-c2ccccc2)sc2nc3ccccc3n12 | -2 | 0 | 0 | -1 | -1 | 6
C[C@@H]1CN([C@H](C)CO)C(=O)c2cccc(NC(=O)Nc3ccccc3)c2O[C@@H]1CN(C)Cc1ccc(-c2ccccc2)cc1 | / | / | / | / | / | -2
COc1ccc(S(=O)(=O)Nc2cccc3c2O[C@@H](CN(C)C(=O)Nc2ccc4c(c2)OCO4)[C@H](C)CN([C@@H](C)CO)C3=O)cc1 | / | / | / | / | / | 4
O=Cc1ccccc1OCc1ccc2c(c1)OCO2 | 10 | 1 | 10 | 5 | 0 | 70*
O=C(NCC[C@H]1CC[C@H](NC(=O)C2CC2)[C@H](CO)O1)c1cnccn1 | / | / | / | / | / | -1
C=CCNC(=O)c1c(Cl)cnn1-c1ccc(C)cc1 | 14 | 1 | 12* | 4 | 0 | /
O=C(Nc1ccc(N2CCN(C(=O)c3ccco3)CC2)cc1)c1cccc(F)c1 | 5 | -1 | -1 | 0 | -1 | 54*
CN(C)C(=O)C[C@@H]1C[C@@H]2c3cc(NS(C)(=O)=O)ccc3O[C@@H]2[C@H](CO)O1 | / | / | / | / | / | 2
C[C@@H]1CN([C@H](C)CO)C(=O)c2cc(NC(=O)NC3CCCCC3)ccc2O[C@@H](C)CCCCO[C@@H]1CN(C)S(=O)(=O)c1ccccc1 | / | / | / | / | / | -1
COc1ccccc1NC(=S)NNC(=O)c1ccccc1 | / | 2 | 11* | 0 | 0 | /
C[C@@H]1CN([C@H](C)CO)C(=O)c2cc(C#Cc3ccncc3)cnc2O[C@H]1CN(C)CC1CCOCC1 | / | / | / | / | / | 0
Cc1ccc2cc3cc(C(=O)N4CC(C)CC(C)C4)oc3nc2c1 (stereo not given) | 21 | 0 | 2 | -2 | -1 | -15
COc1ccc(-c2csc(Nc3ccccc3)[n+]2Cc2ccccc2)cc1 | 0 | 0 | 6 | 0 | 0.9* | /
Cc1noc(C)c1NC(=O)Nc1ccc2c(c1)C(=O)N(C)[C@@H]1CC[C@@H](CC(=O)NCc3ccc(Cl)cc3)O[C@H]1CO2 | / | / | / | / | / | -2
C[C@@H]1CN([C@@H](C)CO)C(=O)c2cccc(NC(=O)Nc3ccccc3)c2O[C@H]1CN(C)C(=O)Nc1ccc(F)cc1 | / | / | / | / | / | -1
O=C(COC(=O)c1cc(=O)[nH]c2ccccc12)Nc1nc(-c2ccc(F)cc2)cs1 | 24 | 1 | 4 | -1 | -1 | 44*
SMILES | Wnt bcat act | DAX1 inh | hgDAF-12 ag | hcDAF-12 act | ssDAF-12 act | esBAF inh
COC(=O)c1ccc(-c2nc3ccc(C)cc3o2)cc1 | 55* | 0 | 8 | 1 | -1 | 52*
Cc1cccc(C)c1NC(=O)CN | 45* | 1 | -2 | 0 | 0 | -8
O=C(Cc1ccccc1F)Nc1nc(-c2ccc(F)c(F)c2)cs1 | 9 | -1 | 3 | 3 | -2 | 65*
N/C(=N\OC(=O)C1CCCCC1)c1ccncc1 | / | 1 | 1 | 1 | -1 | /
CC(=O)Nc1ccc(-c2cn3ccsc3n2)cc1 | / | 1 | 12* | 2 | 0 | -7
O=C(Oc1ccccc1N1C(=O)C2CC=CCC2C1=O)c1ccc(Br)cc1 (stereo not given) | / | 1 | 0 | 1 | 1.2* | /
Cc1nnc(NC(=O)c2ccc3c(c2)OCO3)s1 | 14 | 3 | 12* | 3 | 0 | 19
CC(=O)c1sc(NC(=O)c2ccc(Cn3cc(Br)cn3)o2)nc1C | / | 1 | -1 | -1 | -1 | /
C[C@@H]1CN([C@@H](C)CO)C(=O)c2cc(NC(=O)Nc3ccc4c(c3)OCO4)ccc2O[C@@H](C)CCCCO[C@H]1CN(C)C(=O)Nc1ccccc1 | / | / | / | / | / | 66*
CN=c1sc(C(=O)Nc2cccc(Cl)c2)cc(=O)n1C | / | -1 | 3 | -1 | -1 | 1
O=C(OCc1ccccc1)c1ccc2c(c1)-c1ccccc1C2=O | 41* | 1 | 3 | -2 | -1 | /
Cc1ccc2nc(-c3cccc(Br)c3)c(Cc3cccc(F)c3)n2c1 | -1 | 4.3* | 11* | 2 | 0 | /
Cc1nn(-c2ccccc2)nc1C(=O)NNC(=O)c1cccc2ccccc12 | -1 | 1 | 0 | 0 | -1 | -3
COCC(=O)N1C[C@H]2[C@@H](c3ccccc31)[C@H](CO)N2C(=O)C1CCOCC1 | / | / | / | / | / | -6
CN1C(=O)[C@@](O)(c2cn(C)c3ccccc23)c2cc(F)ccc21 | -2 | 0 | -2 | 0 | 0 | /
Cc1cccc(NC(=O)C(C)SCc2nc3sc4c(c3c(=O)[nH]2)CCCC4)n1 (stereo not given) | 0 | -2 | 2 | 2 | 1.3* | -7
Cc1cc(C)cc(NC(=O)COC(=O)c2n[nH]c3ccccc23)c1 | 17 | 0 | 12* | 1 | -1 | /
CCSc1nnc(CSc2ncccn2)n1C | 0 | 0 | -3 | -1 | -2 | /
O=C(/C=C/c1ccccc1)c1ccc2c(c1)OCCCCO2 | 15 | 2 | 12* | 4 | 0 | /
CN(CC12CC3CC(CC(C3)C1)C2)C(=O)c1ccco1 | -2 | -4 | -1 | -2 | -1 | 3

Bioassay records from PubChem.
